In all, about 200,000 compounds went through this assay and about 18,000 (9%) were called active. This is one part of a sample in which actives are shown more often than they occur. Rule as the data show it: active = inhibition above about 50%; inactive = the rest.
Assay: Leishmania major promastigote growth inhibition, primary screen (AID 1063);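 also: promastigotes grown with compound for 44 hours at 28 °C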
Settings: Leishmania major promastigotes, resazurin fluorescence viability; at 10 µM; hits give high values

SMILES | inhibition
O=C(Nc1ccc(S(=O)(=O)N2CCc3ccccc3C2)cc1)c1ccccc1 | -4.05% (inactive)
COc1ccc(C)cc1NC(=O)NCc1ccccn1 | -9.22% (inactive)
Cn1c(=O)c2c(ncn2CCc2ccccc2)n(C)c1=O | -0.5% (inactive)
Cc1cccc(NC(=S)NC23CN4CN(CN(C4)C2)C3)c1 | -0.78% (inactive)
CC(C)(C)NC(=O)CN(C(=O)c1ccc(Cl)nc1)c1cccc2ccccc12 | 31.5% (inactive)
CCn1c(-c2ccncc2)n[nH]c1=S | -0.2% (inactive)
CCOC(=O)c1sc(NC(=O)C(CC)Sc2nccn2C)nc1C (centres undefined) | 9.41% (inactive)
O=C(NN1C(=O)C2C3C=CC(O3)C2C1=O)c1ccccc1 (centres undefined) | -9.99% (inactive)
O=C(Nc1cccc(C(F)(F)F)c1)c1cnccn1 | 7.19% (inactive)
Cn1c(=N)n(CC(O)c2cccs2)c2ccccc21 (centres undefined) | 1.42% (inactive)
COCCCNC(=S)N1CCCC(c2nc3cc(C)c(C)cc3[nH]2)C1 (centres undefined) | 0.93% (inactive)
CC(CO)NCC12CC3CC(CC(C3)C1)C2 (centres undefined) | 7.47% (inactive)
S=C(NCc1cccs1)Nc1ccc(Cl)cc1 | 10.1% (inactive)
CCCCOc1ccc(C(=O)NCc2ccco2)cc1 | -3.02% (inactive)
CCn1cc(CNC(=O)c2cc([N+](=O)[O-])c(C)c([N+](=O)[O-])c2)cn1 | 18.8% (inactive)
CCOC(=O)c1sc2nc(C)nc(Nc3ccc(OC)c(OC)c3)c2c1C | -0.22% (inactive)
CC(CC(=O)C1C(C)C=CCC1(C)C)NNC(N)=O (centres undefined) | -5.44% (inactive)
CCCc1[nH]nc2c1C(C1CC=CCC1)C(C#N)=C(N)O2 (centres undefined) | 66.6% (active)
COc1ccc(NC(=O)COc2ccc(C(=O)OCC(=O)N(C)C3CCS(=O)(=O)C3)cc2OC)cc1 (centres undefined) | 2.14% (inactive)
CC(C)=C1SC(N2CCN(c3cccc(C)c3)CC2)=NC1=O | 1.42% (inactive)
COc1cc(OC)c(C(=O)OCC(=O)N2CC(=O)Nc3ccccc32)cc1OC | -4.64% (inactive)
O=C(COC(=O)c1ccncc1)c1ccccc1 | -4.89% (inactive)
Cc1onc(C(=O)NN)c1C(=O)N1CCN(C(c2ccccc2)c2ccccc2)CC1 | -5.09% (inactive)
Cc1ccc(Cl)cc1NC(=O)C1CCN(S(C)(=O)=O)CC1 | 2.22% (inactive)
Cn1cnc([N+](=O)[O-])c1Sc1ccccc1 | 51.5% (active)

SMILES | inhibition
COc1ccc(C(CCNCc2ccccc2F)c2ccc(F)cc2)cc1 (centres undefined) | 78.9% (active)
COc1ccc(C(=O)Nc2ccc(NC(=O)C(C)C)nc2)cc1 | 25.1% (inactive)
O=C(Nc1ccc([N+](=O)[O-])cc1)C1CC12CCC2 (centres undefined) | 2.36% (inactive)
COc1cc(/C=C2\SC(=S)N(Nc3ncc(C(F)(F)F)cc3Cl)C2=O)cc(OC)c1OC | -11.1% (inactive)
CCc1ccc2c(c1)C1(NN=C(c3ccccc3)S1)C(=O)N2 (centres undefined) | 99.1% (active)
Cc1ccc(NC(=S)N(CCCN2CCC(C)CC2)Cc2ccco2)cc1 | 37.4% (inactive)
CC(=O)N/N=C(\C)c1ccc(Br)cc1Br | -4.52% (inactive)
CN(CCC1CCOCC1)Cc1cn[nH]c1-c1ccc(-c2ccccc2)cc1 | 66.8% (active)
Cc1ncoc1C(=O)N1CCCC(C(=O)c2ccc3c4c(cccc24)CC3)C1 (centres undefined) | 5.73% (inactive)
COc1cc(OC)cc(C(=O)OCC(=O)Nc2sccc2C(N)=O)c1 | 18.3% (inactive)
Cn1c2ccccc2c2c(C(=O)N3CCN(c4ccc(F)cc4)CC3)cn(C3CCCC3)c(=O)c21 | 99.4% (active)
CNC(=S)N1CCC(NC(=O)C(Cc2ccc(F)cc2)NC(C)=O)CC1 (centres undefined) | -5.13% (inactive)
O=C(COC(=O)c1ccccc1)Nc1cccc(S(=O)(=O)N2CCOCC2)c1 | -3.29% (inactive)
O=C(CSCc1ccc(Cl)cc1)N1CCN(Cc2ccc3c(c2)OCO3)CC1 | 90.7% (active)
CCCCNC(=O)CCn1c(=O)c2ccccc2n(Cc2cc(C)ccc2C)c1=O | 58% (active)
COc1cc(CNCCN(C)C)ccc1OCc1c(F)cccc1Cl | 66.6% (active)
C/C(=N/NC(=O)CCc1ccccc1)c1ccco1 | 11.8% (inactive)
CCCCOC(=O)c1ccc(NC(c2ccc(C)cc2)P(=O)(OC)OC)cc1 (centres undefined) | 2.9% (inactive)
CN(CC(=O)NCCc1ccccc1)S(=O)(=O)c1cnc[nH]1 | 57.7% (active)
O=C(COC(=O)C1CCCCC1)Nc1ccc([N+](=O)[O-])cc1 | -5.31% (inactive)
CSCc1ccc(C(=O)Nc2cc(C)cc(C)c2)cc1 | -3.2% (inactive)
Fc1cc(Br)ccc1NC(=S)Nc1cccnc1 | 5.1% (inactive)
CC1=C(C)CC(C(=O)NC(C)CCc2ccccc2)C(C(=O)O)C1 (centres undefined) | 17.2% (inactive)
O=C(Cc1ccccc1)Nc1cccc(C(=O)N/N=C/c2ccco2)c1 | -0.83% (inactive)
COc1ccc(-c2csc(NC(=O)c3ccc(N4C(=O)CCC4=O)cc3)n2)cc1OC | 6.8% (inactive)

SMILES | inhibition
CC1(C)CC(CC(=O)O)C(=O)O1 (centres undefined) | -2.75% (inactive)
COc1cc2c(cc1O)[C@H](Cc1ccc(Oc3cc(C[C@@H]4NCCc5cc(OC)c(O)cc54)ccc3O)cc1)NCC2 | 2.59% (inactive)
O=C(CNCc1ccco1)Nc1cc(S(=O)(=O)N2CCOCC2)ccc1N1CCCC1 | -1.86% (inactive)
COCCN(C(=O)C(C)C)c1nnc(-c2ccc(C(C)(C)C)cc2)s1 | 8.79% (inactive)
O=C(N/N=C/c1cc2c(cc1Br)OCO2)C1COc2ccccc2O1 (centres undefined) | 38% (inactive)
CCN1C(=O)/C(=C2\SC(N3CCCCC3)=NC2=O)c2ccccc21 | 74.1% (active)
Cc1ccc(Cl)cc1NC(=O)COC(=O)CC(C)(C)C | 34.5% (inactive)
CCOc1ccc(-n2c(O)c(/C=N/Nc3nnc(C)c(=O)[nH]3)c3ccccc3c2=O)cc1 | 3.53% (inactive)
Cc1ccccc1N1C(=O)C(Oc2ccc(Cl)cc2)C1CNCC1CCCO1 (centres undefined) | 14.7% (inactive)
Cc1cc(C(=O)N/N=C\C(Br)=C\c2ccccc2)c(C)o1 | 12.7% (inactive)
Cc1ccc(CC2CC(=O)N(c3nc(C)cc(C)n3)C2=O)cc1 (centres undefined) | -5.05% (inactive)
Cc1ccc(C2=NN(C(=O)COc3ncnc4ccccc34)C(c3ccco3)C2)cc1 (centres undefined) | -5.8% (inactive)
Cc1nc([N+](=O)[O-])c(NCCCO)n1Cc1ccccc1 | 10.7% (inactive)
Cc1nc2nc(CSc3nc4ccccc4s3)cc(=O)n2[nH]1 | 1.29% (inactive)
CC(=O)Nc1ccc(-c2csc(NC(=O)Nc3ccccc3)n2)cc1 | 58.2% (active)
COc1ccc(OCc2cn3c(C)cc(C)nc3n2)cc1 | -3.26% (inactive)
CC(C(=O)N=Nc1c(O)n(C)c2ccc(Br)cc12)n1cnc2ccccc2c1=O (centres undefined) | 7.13% (inactive)
COc1cccc(C(=O)N2CCCC(CCC(=O)NCc3ccc(F)c(F)c3)C2)c1 (centres undefined) | 6.37% (inactive)
COCC1CCCN(Cc2cn[nH]c2-c2cc3ccccc3o2)C1 (centres undefined) | 11.4% (inactive)
COc1ccc(-c2ccc(CNCCCN3CCOCC3)o2)cc1Cl | 40% (inactive)
O=C(Nn1c(-c2ccc(Cl)cc2)nc2ccccc2c1=O)c1cccnc1Cl | 55.3% (active)
O=C(NCCOc1ccccc1F)Nc1ccc(Br)cc1 | 1.12% (inactive)
CC(C)(C)NC(=O)C(=O)NCc1ccncc1 | 77.7% (active)
CCC1CCCCN1CCCNC(=O)C1CCC(Cn2c(=O)[nH]c3ccccc3c2=O)CC1 (centres undefined) | -4.5% (inactive)
CCOC(=O)C(=CNc1cccc(C)n1)C(=O)OCC | -3.94% (inactive)

SMILES | inhibition
CN(CCc1ccccn1)C(=O)CCC1CCCN(Cc2ccccc2OC(F)F)C1 (centres undefined) | 67.9% (active)
C/C(N)=C(/C#N)C(=O)COC(=O)CNS(=O)(=O)c1ccc(C)cc1 | -2.53% (inactive)
Cc1nc(N)c(Br)c(C)c1Br | 1.28% (inactive)
O=C(CCC(=O)Nc1ccccc1)N/N=C/c1ccccc1F | 0.99% (inactive)
Cc1cc(NC(=O)CSCc2ccccc2C)no1 | -8.79% (inactive)
COc1ccc(-c2nn(-c3ccccc3)cc2/C=C\C(=O)N2CCOCC2)cc1[N+](=O)[O-] | 12.4% (inactive)
COc1ccccc1N(CC(=O)N1CCCCC1)S(=O)(=O)c1ccccc1 | -2.25% (inactive)
CC(=O)NC(Cc1ccc(F)cc1)C(=O)O (centres undefined) | 83.9% (active)
O=C(Nc1nnc(Cc2ccccc2)s1)c1cnccn1 | 1.06% (inactive)
CCOC(=O)COc1ccc([N+](=O)[O-])cc1 | 62.2% (active)
CCOC(=O)C1=C(CN2CCc3ccccc32)NC(=O)NC1c1cc(C)ccc1C (centres undefined) | 11.4% (inactive)
O=C(Nc1cccnc1)c1cccc(S(=O)(=O)N2CCCC2)c1 | -5.74% (inactive)
Cc1nnc(SCC(=O)NCCOc2ccc(Cl)cc2)n1-c1ccccc1 | -1.38% (inactive)
Fc1cccc(Cc2noc(CN3CCN(c4cnccn4)CC3)n2)c1 | -3.37% (inactive)
COc1cccc(/C=C/C(=O)Nc2ccc3c(c2)OCCO3)c1 | 13.7% (inactive)
Brc1ccc(-c2csc(N/N=C/c3ccc4c(c3)OCO4)n2)cc1 | 1.9% (inactive)
Cc1cccc(N2CCN(C(=O)c3cnn4c(C(F)F)cc(-c5ccccc5)nc34)CC2)c1C | 90.6% (active)
CSCC(NS(=O)(=O)c1ccc(C)cc1)C(=O)O (centres undefined) | -7.96% (inactive)
Cc1ccc(C(=O)O)cc1N1C(=O)CCCC1=O | -2.53% (inactive)
CCOC(=O)c1c(NC(=O)C2CCN(S(=O)(=O)c3ccc(Cl)cc3)CC2)sc2c1CCCC2 | 6.41% (inactive)
COc1ccc(NC(=O)N2CCCC(c3nc(-c4ccc(F)cc4)no3)C2)cc1 (centres undefined) | -5.76% (inactive)
NS(=O)(=O)c1ccc(NC(=S)NC(=O)c2cccnc2)cc1 | -2.35% (inactive)
O=C(CSc1nc2ccccc2o1)N1CCN(c2ccc(Cl)cc2)CC1 | 0.01% (inactive)
CCOC(=O)N1CCN(S(=O)(=O)c2cc(Br)cc3c2N(C(=O)C2CC2)CC3)CC1 | -13.7% (inactive)
